In PubChem BioAssay (NCI):
The panel holds about 83,000 compounds, 20% with a hit somewhere; the sample as a whole holds those more often.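 Note: values are percent growth. 100 is the growth of untreated cells, values between 100 and 0 indicate rising inhibition; between -100 and 0 indicates cell death.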 Values without a mark were called inactive. Calls of active or inactive are those of the source. Rule for the calls: active = growth percent below 10; inactive = the rest.

What was measured:
Assay in all cases: NCI-60 one-dose screen, 48 h (100 = growth as untreated, 0 = no growth, -100 = all killed)
Conditions in all cases: 10 µM unless noted
T-47D breast = test system: T-47D breast
BT-549 breast = test system: BT-549 breast
MDA-MB-435 melanoma = test system: MDA-MB-435 melanoma
SW-620 colon = test system: SW-620 colon
MCF7 breast = test system: MCF7 breast
HCT-116 colon = test system: HCT-116 colon
HCC-2998 colon = test system: HCC-2998 colon
KM12 colon = test system: KM12 colon

Row | Structure (SMILES) | growth (T-47D breast) | growth (BT-549 breast) | growth (MDA-MB-435 melanoma) | growth (SW-620 colon) | growth (MCF7 breast) | growth (HCT-116 colon) | growth (HCC-2998 colon) | growth (KM12 colon)
1 | Clc1ccc(-c2nnc(COc3ccccc3Cl)o2)cc1 | 69.9% | 89.4% | 58.4% | 91.1% | 78.7% | 51.7% | 86.8% | 82.4%
2 | C[C@]12C[C@@H](c3ccoc3)OC(=O)[C@@H]1CC[C@]1(C)[C@@H]2CC[C@@H](O)[C@]1(C)O | 82.6% | 106% | 57.4% | 63.2% | 108% | 90.5% | 95.8% | 102%
3 | Clc1nc(Cl)c2c3c(sc2n1)CCCC3 | 38.4% | 13.3% | 49.3% | 34.3% | 30.7% | 12.5% | 97.6% | 74.2%
4 | Cn1cc(-c2nc(-c3c[nH]c4ccccc34)cs2)c2cccnc21 | 0.223% (active) | 7.05% (active) | 1.86% (active) | 32% | 14.7% | 26.3% | 54.7% | 27.4%
5 | CC[C@]12C=CCN3CC[C@@]4(c5ccc(OC)cc5N(C)[C@H]4[C@@](O)(C(=O)OC)[C@@H]1OC(=O)CCC(=O)N[C@@H](Cc1c[nH]c4ccccc14)C(=O)OC)[C@@H]32 | 67.8% | 115% | 95.3% | 96.4% | 90% | 100% | 70.6% | 106%
6 | O=C(Cn1cc(CN2C(=O)c3ccccc3S2(=O)=O)nn1)Nc1ccc([N+](=O)[O-])cc1Cl | 76.9% | 103% | 103% | 98.1% | 83% | 103% | 98.4% | 93.8%
7 | CCN(CC)CC(O)c1cc(-c2ccc(Cl)cc2)nc2c(C)c(Cl)ccc12 (configuration not stated) | -89.2% (active) | -36.1% (active) | -90% (active) | -85.8% (active) | -92% (active) | -100% (active) | -97.4% (active) | -100% (active)
8 | O=C(Nc1ccc(CN2CCOCC2)cc1)c1[nH]ncc1Nc1ncnc2sccc12 | 17.5% | -8.71% (active) | 18.1% | 5.35% (active) | 8.76% (active) | 6.07% (active) | -9.48% (active) | 0.0776% (active)
9 | C(=N\Nc1ccccn1)/c1ccccn1 | 22.8% | -16.8% (active) | 33.6% | 37.4% | 12.4% | 4.73% (active) | 19.2% | 29.6%
10 | COc1ccc(CCN2CC=Cn3c2nc2ccccc2c3=O)cc1 | 75% | 17.2% | -4.94% (active) | 25.9% | 18.9% | 10.2% | 5.15% (active) | 4.27% (active)
11 | CN1CCN(Cc2ccc(NC(=O)c3cncc(C#Cc4cncc5nccnc45)c3)cc2C(F)(F)F)CC1 | 46.5% | 82.8% | 21.9% | 26.4% | 33.8% | 20.2% | 33.6% | 13.9%
12 | COc1ccc(C/C(C)=C(\c2ccc(OCCN3CCCCCC3)cc2)c2ccc(OC(=O)C3CCCCC3)cc2)cc1 | 38.1% | 83.7% | 68.8% | 64.8% | 29.3% | 38.5% | 56.9% | 63.1%
13 | O=S(=O)(NCCCNc1cc(-c2cn(-c3ccccc3)nc2-c2ccccc2)ccn1)c1ccc(C(F)(F)F)cc1 | 38.7% | 71.2% | 50% | 71.1% | 39.2% | 43.2% | 64.1% | 40.5%
14 | O=C1Nc2ccc(Br)cc2C12CC(c1ccccc1)=NN2 (configuration not stated) | 71.6% | 47.8% | -21.1% (active) | 18.6% | 18.3% | 22.9% | 75.2% | 30.6%
